Rows were chosen to be rich in hits. Some 7.5% of all compounds tested hit in one or more screens of this group.
SMN2 splice enh: increases expression of the SMN2 splice variant; AID 1458; Potency, µM (series often up to 46.1 µM), usual class: activators; HEK293 SMN2-luciferase splicing reporter, luminescence, 30-36 h; 210,000 tested, 2.8% active; note: nearly all actives have a fitted effect of over 55% in size
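HEK293 cells carry an SMN2 minigene-luciferase reporter in which exon 7 inclusion puts luciferase in frame. Cells were seeded at 2000 cells/well, attached for 10-12 hours, then exposed to compounds for 30-36 hours at 37C before ONE-Glo luminescence.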
Rab9 prom act: activates the Rab9 promoter; Huh7 Rab9 promoter-luciferase reporter, luminescence, 24 h; Potency, µM (top dose mostly 9.22 µM), usual class: activators; 320,000 tested, 2.8% active; AID 485297; note: nearly all actives have a fitted effect of over 60% in size
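Using Huh7 cells stably transfected with Rab9 promoter–luciferase, compounds were incubated 24 h at 37 °C, 5% CO2; luciferase luminescence was read 10 min after reagent addition.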
NPC1 promoter act: NPC1 promoter activation; Huh7 NPC1 promoter luciferase reporter, 24 h; Potency, µM (series often up to 9.22 µM), hits mostly activators; 320,000 tested, 2.4% active; AID 485313; note: nearly all actives have a fitted effect of over 60% in size
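Huh7 cells stably carrying NPC1 promoter–luciferase, plated in Opti-MEM with 10% FBS for 2 h, were exposed to compound in DMSO for 24 h at 37 °C; luciferase reagent was added for 10 min and luminescence read.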
ELG1 genotox: inducers of genotoxicity in HEK293T ELG1-luciferase cells. 330,000 tested, 1.3% active. Potency, µM (series often up to 46 µM), usual class: activators. HEK293T ELG1-luciferase reporter, luminescence, 16 h; note: nearly all actives have a fitted effect of over 60% in size
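Luminescence read-out: rising ELG1-luciferase signal, reflecting elevated ELG1 protein under genetic stress, flags genotoxic compounds. Cells were treated for 16 hr at 37 °C before ONE-Glo detection.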
FLuc counter: firefly luciferase modulation, counter-screen for miR-21 project; P08659; purified FLuc, Km substrates, luminescence inhibition; AID 588342; 360,000 tested, 6.9% active; Potency, µM (top dose mostly 57.5 µM), actives largely listed as inhibitors; note: nearly all actives have a fitted effect of over 55% in size
Target sequence (P08659 whole entry, looked up): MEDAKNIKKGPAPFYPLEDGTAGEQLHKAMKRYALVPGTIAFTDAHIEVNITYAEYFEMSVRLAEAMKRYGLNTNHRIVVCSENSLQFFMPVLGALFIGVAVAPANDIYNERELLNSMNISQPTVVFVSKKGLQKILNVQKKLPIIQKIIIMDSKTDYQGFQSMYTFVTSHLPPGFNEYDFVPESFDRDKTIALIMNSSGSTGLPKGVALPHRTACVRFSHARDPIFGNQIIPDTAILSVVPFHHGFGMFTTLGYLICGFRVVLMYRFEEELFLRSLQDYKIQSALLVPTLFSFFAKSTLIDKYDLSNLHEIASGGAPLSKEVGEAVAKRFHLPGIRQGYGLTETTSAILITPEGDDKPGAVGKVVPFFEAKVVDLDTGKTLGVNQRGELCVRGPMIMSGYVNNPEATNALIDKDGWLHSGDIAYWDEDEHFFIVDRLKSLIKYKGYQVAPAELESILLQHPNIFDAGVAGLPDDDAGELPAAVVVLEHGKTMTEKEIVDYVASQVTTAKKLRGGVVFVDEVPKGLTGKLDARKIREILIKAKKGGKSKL
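Biochemical qHTS of compounds, final roughly 60 µM downward over six points, against 10 nM purified firefly luciferase using Km concentrations of substrates (10 uM D-luciferin, 10 uM ATP) in Tris acetate pH 7.5 buffer; luminescence output.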
Hits are given with their value. Calls come from the whole dose curve; as a rule, active = well fitted curve in the direction sought with a large enough effect; inconclusive = small, poorly fitted or top-dose-only effect, or another doubt; inactive = no such curve, though single readings can be large; an effect the other way counts as inactive or inconclusive.

COc1ccc(NC(=O)c2ccccc2NC(=O)c2ccco2)c(OC)c1 was read as SMN2 splice enh inactive, Rab9 prom act inactive, NPC1 promoter act inactive, ELG1 genotox inactive and FLuc counter 19µM.
Screening COc1ccccc1NC(=O)c1ccc2nc(C)sc2c1 returned Rab9 prom act inconclusive, NPC1 promoter act 4µM, ELG1 genotox inactive and FLuc counter inconclusive.
O=C1O/C(=C/c2ccccc2)c2ccccc21 was read as SMN2 splice enh inactive, Rab9 prom act inactive, NPC1 promoter act inactive, ELG1 genotox inactive and FLuc counter 12µM.
`Nn1c(SCC(=O)Nc2ccc3c(c2)OCCO3)nnc1-c1ccncc1` gave Rab9 prom act inactive, NPC1 promoter act inactive, ELG1 genotox inactive and FLuc counter inactive.
CC(=O)Cn1cnc2sc(-c3ccccc3)cc2c1=O was read as SMN2 splice enh 20µM, Rab9 prom act 4.5µM, NPC1 promoter act 3.2µM, ELG1 genotox 13µM and FLuc counter 9.5µM.
`O=C(N/N=C/c1ccccc1OCc1ccccc1)c1cccnc1` gave SMN2 splice enh inactive, Rab9 prom act inactive, NPC1 promoter act inactive, ELG1 genotox inactive and FLuc counter 11µM.
`O=C(CSc1nnc(Nc2ccccc2)s1)NCc1ccco1` gave SMN2 splice enh inactive, Rab9 prom act inactive, NPC1 promoter act inactive, ELG1 genotox inactive and FLuc counter inconclusive.
For O=C(COC(=O)COc1ccccc1)Nc1ncc([N+](=O)[O-])s1 the results were Rab9 prom act inactive, NPC1 promoter act inactive, ELG1 genotox inactive and FLuc counter inconclusive.
`COc1ccc(-n2cnc3sc(-c4ccccc4)cc3c2=O)cc1` gave SMN2 splice enh 6.3µM, Rab9 prom act 0.63µM, NPC1 promoter act 0.56µM, ELG1 genotox inconclusive and FLuc counter inconclusive.
For Cc1ccc2nc(/C=C/c3cccc(F)c3)ccc2c1 the results were SMN2 splice enh 10µM, Rab9 prom act 2µM, NPC1 promoter act 3.55µM, ELG1 genotox 1.84µM and FLuc counter 1.2µM.
O=C(N/N=C/c1ccncc1)c1sc2ccccc2c1Cl was read as Rab9 prom act inactive, NPC1 promoter act inactive, ELG1 genotox inactive and FLuc counter inconclusive.
`Cc1cc(C(=O)N/N=C/c2c(C)[nH]n(-c3ccccc3)c2=O)n[nH]1` gave Rab9 prom act inactive, NPC1 promoter act inactive, ELG1 genotox inactive and FLuc counter 5.4µM.
`CC(=O)Nc1ccc(S(=O)(=O)Nc2nc3cc4c(cc3nc2Cl)OCCO4)cc1` gave Rab9 prom act inactive, NPC1 promoter act inactive, ELG1 genotox inactive and FLuc counter 19µM.
NS(=O)(=O)c1ccc(CNC(=O)c2ccc3c(=O)n4c(nc3c2)CCC4)cc1 was read as Rab9 prom act inactive, NPC1 promoter act inactive, ELG1 genotox inactive and FLuc counter inactive.
Screening Cc1ccc(C2=Nc3ccccc3N(CC(=O)Nc3ccccc3C)C(=O)C2)cc1C returned FLuc counter 11µM.
For O=C(NCc1cccs1)C1(S(=O)(=O)c2ccccc2)CC=CC1 the results were Rab9 prom act inactive, NPC1 promoter act inactive, ELG1 genotox inactive and FLuc counter inactive.
For O=S1(=O)CC/C(=N\Nc2ccccc2)c2ccsc21 the results were SMN2 splice enh inactive, Rab9 prom act inactive, NPC1 promoter act inactive, ELG1 genotox inactive and FLuc counter inconclusive.
`CCOC(=O)c1ccc(NC(=O)C(CC)CC)cc1` gave SMN2 splice enh inactive, Rab9 prom act inconclusive, NPC1 promoter act inactive, ELG1 genotox inconclusive and FLuc counter inconclusive.
For N#C/C(=N\Nc1ccccc1F)C(=N)N1CCCCC1 the results were SMN2 splice enh 11.2µM, Rab9 prom act 1.58µM, NPC1 promoter act 3.16µM, ELG1 genotox 20.6µM and FLuc counter 12µM.
`CCOC(=O)Cc1ccc(NC(=O)c2ccc(C(C)(C)C)cc2)cc1` gave SMN2 splice enh inactive, Rab9 prom act inactive, NPC1 promoter act inactive, ELG1 genotox inactive and FLuc counter 1.1µM.
For CCOC(=O)c1cnc2ccc(C)cc2c1Nc1ccc(OCc2ccccc2Cl)cc1 the results were SMN2 splice enh inactive and FLuc counter inactive.
For CC(C)N1CCC(N2CCN(Cc3cccc4nonc34)CC2CCO)CC1 (stereo not given) the results were SMN2 splice enh inactive, Rab9 prom act inactive, NPC1 promoter act inactive, ELG1 genotox inactive and FLuc counter inactive.
